Screens: PubChem, Sanford-Burnham Center for Chemical Genomics
TROY signal inh – TROY signaling inhibition; Q293 LMP1-TROYcd NF-kB luciferase reporter, 4 h; inhibition, % at 10 µM; actives 0.98% (n = 360,000); AID 1347056;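 active = compounds whose plate-normalised and pattern-corrected inhibition of the luciferase reporter signal at the single screening dose is 50% or more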
HIF-2a inh – inhibitors of HIF-2a; AID 624352; 786-0 RCC cells HIF-2a reporter, luciferase luminescence, overnight; actives 0.72% (n = 360,000); inhibition, % at 18.8 µM;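 active = inhibition of the luminescence signal of 40% or more relative to plate controls, in a single-dose primary screen at 18.75 µM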
TWEAK-Fn14 inh – TWEAK-Fn14 signaling inhibition; TWEAK-stimulated Fn14 reporter cells, luciferase luminescence, 8 h; actives 2% (n = 360,000); inhibition, % at 10 µM; AID 1159606; in the data active = inhibition above about 50%
KKLEB tox – counter-screen for CF NF-kB inhibitors: cytotoxicity; KKLEB CF airway cells viability, ATPlite luminescence, overnight; stronger effect = lower value; cells stimulated with P. aeruginosa culture filtrate; activity change (cytotoxicity), % at 5 µM; actives 0.36% (n = 360,000);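 active = corrected activity change at or below -50% at 5 µM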
CF NFkB inh – cystic fibrosis NF-kB activation inhibition. KKLEB NF-kB-GFP reporter, PAF-induced, GFP fluorescence overnight. inhibition, % at 5 µM. actives 0.86% (n = 360,000);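 active = at least 50% inhibition at 5 µM, scaled per plate between neutral and stimulator controls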;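 note: PAF is a Pseudomonas aeruginosa culture filtrate used as stimulus; plate controls were PAF-stimulated DMSO wells for no effect and unstimulated DMSO wells for full effect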
Peg3 prom inh-1 – Peg3 promoter activity inhibition. HeLa PEG-Prom luciferase reporter, luminescence, overnight. inhibition, % at 20 µM. actives 1.7% (n = 360,000);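 active = inhibition of at least 50% at 20 µM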
Peg3 prom inh-2 – confirmation of Peg3 promoter inhibitors. inhibition, % at 20 µM. AID 602417. HeLa PEG-Prom luciferase reporter, luminescence, overnight. shares compounds with Peg3 prom inh-1. actives 84% (n = 1,300);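 active = at 20 µM dose, 40% or more inhibition averaged across four replicates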
* marks the source's active call; other numbers are inactive results; nt = no result given. In the library only some 4% were active in any assay of this set; here they are far more common.

SMILES	TROY signal inh	HIF-2a inh	TWEAK-Fn14 inh	KKLEB tox	CF NFkB inh	Peg3 prom inh-1	Peg3 prom inh-2
COc1cc(C(=O)N/N=C(\c2ccccc2)c2ccccn2)cc(OC)c1OC	14	29	-91	2	16	107*	81*
Cn1cnc([N+](=O)[O-])c1Sc1nc(N)nc2c1ncn2C1OC(CO)C(O)C1O (stereo not drawn)	3	21	18	1	10	61*	64*
O=[N+]([O-])c1cccc(S(=O)(=O)Nc2ccc(S(=O)(=O)N3CCCC3)cc2)c1	6	12	-6	-5	15	15	nt
CCOc1ccc(CCNC(=O)CCS(=O)(=O)c2ccc(Br)cc2)cc1OCC	-14	14	10	-20	22	8	nt
NC(Cc1ccc(F)cc1)c1csc(Nc2cc(Oc3ccccc3)ncn2)n1 (stereo not drawn)	17	6	-24	-12	-7	79*	83*
CN(C)c1ccc(/C=N/NC(=O)c2ccccn2)cc1	31	-47	-14	-11	6	9	nt
Cc1cnc(NC(=O)c2ccc(OCC3CCCO3)cc2)s1 (stereo not drawn)	43	19	85*	-42	16	53*	11
Cc1c(NC(=O)Nc2ccc(Cl)cc2)c(=O)n(-c2ccccc2)n1C	-18	-4	-12	-7	-5	9	nt
CC(C)[C@H](NC(=O)C1CCN(C(=O)[C@@H]2CCCN2)CC1)C(=O)NCc1ccc(F)cc1	0	-1	18	13	-17	-3	nt
Cc1nn(-c2ccccc2)c2c1C(c1ccc([N+](=O)[O-])cc1)N1C(=N2)C(=O)Nc2ccccc21 (stereo not drawn)	22	2	33	-9	12	53*	50*
CCOC(=O)c1c(C)n(-c2ccc(OC)cc2)c2ccc(O)c(CN(C)C)c12	-12	24	1	-11	17	55*	30
O=Nc1c(-c2c(O)[nH]c3cc(Br)ccc23)[nH]c2ccccc12	69*	-17	91*	-8	107*	101*	98*
NC(=O)c1cccc(-c2noc(-c3ccccc3F)n2)c1	-11	-156	36	11	-28	-159	nt
CC1COCC(C)N1C1=C(Cl)C(=O)c2ccccc2C1=O (stereo not drawn)	-10	-2	6	-4	44	100*	nt
COc1cc(-c2cc(NC=O)c3ncc(-c4ccc(F)cc4)n3c2)cc(OC)c1OC	8	-38	11	-18	-1	40	nt
NC(N)=N/N=C/c1cccc(Cl)c1Cl	10	-7	-20	-11	-1	76*	80*
COc1ccc(S(=O)(=O)O/N=C2\CCSc3ccc(C)cc32)cc1	-17	18	-1	0	-21	17	nt
CN(CC(=O)Nc1cccc(F)c1)C(=O)CSc1nc2ccccc2s1	-4	-66	-5	-12	1	-24	nt
Cc1ccccc1Cc1c(C)nc2c(C(=O)NCc3ccco3)cnn2c1C	12	5	13	-14	23	9	nt
CCOC(=O)c1cccc(Nc2nc(-c3cccnc3)nc3ccccc23)c1	37	-8	69*	-14	12	63*	90*
CC(=O)Nc1sc(C)c(C)c1C(=O)OCC(=O)N(CC(C)C)c1c(N)n(Cc2ccccc2)c(=O)[nH]c1=O	3	18	12	-96*	83*	101*	55*
O=C(/C=C\Nc1ccc2c(c1)OCO2)c1ccc(Cl)s1	16	-338	53*	-23	-35	-255	nt
